# Assay outcomes from PubChem.
# A selection: hits, their analogues and other compounds. The true share with any hit is near 3.5%.
# FBW7 activator = activators of human E3 ligase FBW7 | Q969H0 | AlphaScreen FBW7–phospho-cyclin E peptide binding, activator screen | normalized activity (activation), % at 26.1 µM | 650,000 tested, 0.13% active; in the data active = normalized activity above about 1.9%;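 note: purified mutant Fbw7 with reduced substrate affinity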
# MITF primary = blocks human microphthalmia-associated transcription factor; AlphaScreen MITF homodimerization, bead proximity signal; inhibition, % at 2.6 µM; O75030; 650,000 tested, 0.91% active; in the data active = inhibition above about 50%;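 note: 0% = vehicle wells with protein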
# GPR151 ag = activates the human receptor GPR151; Q8TDV0; PathHunter beta-arrestin GPR151 cells, luminescence; activation, % at 11.2 µM; 650,000 tested, 1% active; AID 1508602; in the data active = activation above about 4.9%;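 note: 0% = median of compound wells and 100% = cells with positive control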
# Target sequence (Q8TDV0 whole entry, looked up): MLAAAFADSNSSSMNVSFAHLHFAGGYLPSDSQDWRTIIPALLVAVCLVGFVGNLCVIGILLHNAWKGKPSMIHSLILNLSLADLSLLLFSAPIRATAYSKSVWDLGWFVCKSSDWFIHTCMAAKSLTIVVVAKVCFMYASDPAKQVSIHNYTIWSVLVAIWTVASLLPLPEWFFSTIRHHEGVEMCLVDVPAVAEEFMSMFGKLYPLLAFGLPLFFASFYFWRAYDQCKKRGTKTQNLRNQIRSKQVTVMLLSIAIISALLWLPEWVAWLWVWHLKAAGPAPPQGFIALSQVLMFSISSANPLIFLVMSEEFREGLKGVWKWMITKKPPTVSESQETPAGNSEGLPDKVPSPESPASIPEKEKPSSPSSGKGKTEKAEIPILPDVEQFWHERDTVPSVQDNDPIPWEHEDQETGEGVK
# TEAD-YAP inh = TEAD-YAP interaction inhibition | 640,000 tested, 1.4% active | HEK-TIYL cells, TEAD-Gal4/YAP UAS-luciferase luminescence | AID 1259422 | inhibition, % at 9.12 µM; in the data active = inhibition above about 32%;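 note: 0% = median of test compound wells and 100% = reference inhibitor wells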
# MITF inh conf = human MITF inhibition, confirmation; shares compounds with MITF primary; AlphaScreen MITF homodimerization, biotin/His-MITF beads; inhibition, % at 2.6 µM; 4,700 tested, 16% active;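 active = inhibition above a cutoff derived from the DMSO control wells, cut at about 28% in these data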;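 note: 0% = MITF dimer wells with DMSO only; inhibitors lower the bead chemiluminescence by keeping MITF from dimerizing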
# AS interf ctr = counter-screen: compounds optically interfering with AlphaScreen; shares compounds with MITF primary; LysRS AlphaScreen counterscreen, signal interference, triplicate; inhibition, % at 2.6 µM; 4,700 tested, 7.6% active;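 active = inhibition above a cutoff derived from the DMSO control wells, cut at about 30% in these data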
# * marks the source's active call; other numbers are inactive results; · = no result shown.
SMILES,FBW7 activator,MITF primary,GPR151 ag,TEAD-YAP inh,MITF inh conf,AS interf ctr
COc1ccccc1NC(=S)N(CCN(C)C)C(C)c1ccccn1 (stereo unspecified),0,66*,0,0,-50,100*
COc1ccccc1CN1CCN(C/C=C/c2ccccc2)CC1,0,69*,1,-2,8,6
CSc1ccccc1NC(=O)CN(C)C(C)C(=O)NCc1ccc2c(c1)OCO2 (stereo unspecified),0,88*,4,9,-3,13
COc1ccc(CCNc2nc(-c3sc(C)nc3C)cs2)cc1OC,0,71*,-1,-10,11,14
Cc1cnc(NC2CCC(O)CC2)nc1Nc1ccc2c(c1)OCO2 (stereo unspecified),0,6,-2,-8,·,·
O=C(CN1CCCCCC1)NC(c1ccccc1)c1ccccc1,0,54*,0,-2,12,23
Cc1ccccc1NC(=O)C1(N(Cc2ccccc2)C(=O)Cc2nc(N)n[nH]2)CCCCC1,-1,79*,-1,0,101*,101*
CC(C)NC(=O)c1ccccc1NS(=O)(=O)Cc1ccccc1,1,14,0,15,·,·
COc1ccc(-c2cnc3c(Nc4cc(OC)c(OC)c(OC)c4)nccn23)cc1,0,-3,1,-8,·,·
Cc1cc(C)cc(C(=O)NC(=S)c2c(C)nc3sccn23)c1,0,4,0,-3,·,·
Cc1ccccc1-n1c(C)nc2sc3c(c2c1=O)CCC3,0,6,-1,7,·,·
CC(C)CC(=O)N1CCN(Cc2ccco2)CC1,1,58*,-1,-4,9,12
CCOC(=O)c1c(N)n(CCCN2CCOCC2)c2nc3ccccc3nc12,0,55*,0,0,4,8
CCCCC[C@H](O)/C=C/[C@H]1C(=O)C[C@H](O)[C@@H]1C/C=C\CCCCC(=O)NCCCCCNC(=O)CCCC[C@@H]1SC[C@@H]2NC(=O)N[C@@H]21,·,124*,-1,·,123*,101*
Brc1cccc(OCCCCn2cncn2)c1,0,62*,-1,-3,9,13
CCOC(=O)c1c(NC(=O)C(C)Sc2nnc(CNC(=O)c3ccc(Cl)cc3Cl)n2C)sc2c1CCC2 (stereo unspecified),0,-6,0,1,·,·
CCN(CCO)C(=S)Nc1ccccc1C,0,-15,0,-3,·,·
COC(=O)c1ccccc1NC(=O)COc1ccc(S(=O)(=O)NC2CCCCC2)cc1,0,1,-1,-6,·,·
CCc1ccc(CN2CCN(Cc3cccc(OC)c3OC)CC2)cc1,0,64*,-1,-5,8,15
O=C(CN(c1cccc([N+](=O)[O-])c1)S(=O)(=O)c1ccccc1)Nc1cccc2ccccc12,0,-5,0,6,·,·
O=C1NC(=O)C(=Cc2ccccc2I)C(=O)N1,0,55*,0,-11,2,10
CCOc1ccccc1OCCOCCN1CCN(Cc2ccccc2)CC1,0,85*,1,5,17,20
Cc1ccc(NC(=O)C2(N(Cc3ccccc3)C(=O)Cc3nc(N)n[nH]3)CCCCC2)cc1,0,58*,1,9,100*,100*
Cc1nc(SCC(=O)Nc2cccc(C(F)(F)F)c2)c2c3c(sc2n1)CCC3,0,74*,-1,-9,5,13
CC1=C(C(=O)Nc2ccc(Cl)cc2)C2(CCCCC2)OC1=O,0,10,0,-1,·,·
SMILES,FBW7 activator,MITF primary,GPR151 ag,TEAD-YAP inh,MITF inh conf,AS interf ctr
CC(C)(C)C(=O)NC(=S)Nc1cccc([N+](=O)[O-])c1,0,58*,-2,-3,-8,-3
CC1(C)CC(=O)c2cn(-c3ccc(Cl)cc3)c(=N)c(C#N)c2C1,0,55*,1,-8,1,0
O=C(NC1CCCCCCCCCCC1)c1ccc([N+](=O)[O-])cc1Cl,0,-13,1,-13,·,·
Cc1ccoc1C(=O)N1CCCC(CCC(=O)N2CCN(c3ccccn3)CC2)C1 (stereo unspecified),0,5,0,0,·,·
CCOC(=O)Cn1c(=NC(=O)c2cn(C)nc2OC)sc2cc(F)cc(F)c21,0,1,0,-1,·,·
Cc1cccn2c(=O)c(/C=C(\C#N)C(=O)NC3CCCC3)c(Oc3ccc(Cl)cc3)nc12,0,2,2,0,·,·
COc1ccc(CN2CCN(Cc3cccc(OC)c3OC)CC2)cc1,0,75*,-1,-6,9,12
CCC(C)c1ccccc1OCCOCCN(C)C (stereo unspecified),0,86*,1,0,13,14
CC1(C)CC(=O)C(/C=N/Nc2n[nH]c(=O)[nH]c2=O)=C(O)C1,-1,95*,-1,-15,34*,98*
Cc1ccc(NC(=O)CN2CCC(C(=O)NC3CC3)CC2)cc1,0,112*,-1,0,0,-8
COc1cc(C(=O)N2CCN(Cc3ccccc3[N+](=O)[O-])CC2)cc(OC)c1OC,0,67*,2,2,-17,-4
c1ccc(-c2ccccc2OCCCN2CCOCC2)cc1,0,91*,-1,3,20,20
CCn1c2ccccc2c2cc(CN3CCN(Cc4cc(OC)c(OC)cc4OC)CC3)ccc21,0,69*,-1,-6,13,21
c1cncc(CNc2ccn3ncc(-c4cccc5ccccc45)c3n2)c1,0,8,0,-8,·,·
COc1cc(CN2CCN(Cc3cccc(Cl)c3)CC2)cc(OC)c1,0,73*,1,-1,7,4
CC(C)C(=O)NC(C)c1nnc2n1CCN(C/C=C/c1ccc(N(C)C)cc1)CC2 (stereo unspecified),0,4,0,-7,·,·
Cc1ccc(-c2ncn(-c3ccc(Nc4ncc5ccc(-c6cnn(C)c6)cc5n4)cc3)n2)cn1,1,24,0,20,·,·
COc1ccccc1CN1CCN(Cc2ccccc2[N+](=O)[O-])CC1,-1,79*,0,0,6,11
c1ccc(Oc2cccc(CN3CCN(Cc4ccco4)CC3)c2)cc1,0,69*,-1,-4,7,4
O=C1c2cccnc2C(=O)N1c1ccc(Br)cc1,-1,58*,-2,7,6,20
Cc1c(NC(=O)C(C)Sc2nnc(N)s2)c(=O)n(-c2ccccc2)n1C (stereo unspecified),0,15,4,10,·,·
c1ccc(Oc2cccc(OCCOCCn3cncn3)c2)cc1,0,72*,-2,-10,-5,-9
CN(CC(=O)Nc1ccc(F)cc1)S(=O)(=O)c1cccc2cnccc12,0,-2,-2,21,·,·
COC(=O)C1=C(C)N(c2ccc(Cl)cc2)C(=O)/C1=C\c1ccco1,0,9,3,6,·,·
CC(C)(C)NCC(=O)Nc1c2c(nc3c1CCC3)CCCC2,0,75*,0,5,3,-3
COc1cccc(C(=O)N2CCN(Cc3ccc(OC)c(Br)c3)CC2)c1,0,52*,0,-7,11,14
O=C(c1cccc(F)c1F)N1CCCCC1,0,-9,1,-3,·,·
CCCNC(=O)c1ccc2c(c1)NC(=O)c1ccccc1S2,0,-2,1,-1,·,·
O=c1c2sc(=S)n(Cc3ccco3)c2nc(SCc2ccc(F)cc2Cl)n1-c1ccccc1,0,51*,-2,-10,-3,9
